Among the test systems are NCI-H23 lung; NCI-H226 lung; NCI-H322M lung; HOP-62 NSCLC; NCI-H460 lung; HOP-92 NSCLC; NCI-H522 lung; A549/ATCC NSCLC; 786-0 renal; COLO 205 colon; DU-145 prostate; K-562 leukemia; MALME-3M melanoma; MDA-MB-231 breast; RXF 393 renal; SF-268 CNS; SF-295 CNS; SF-539 CNS; UACC-257 melanoma; M14 melanoma.
What all share (assay): NCI-60 one-dose screen, 48 h (100 = growth as untreated, 0 = no growth, -100 = all killed)
Holding throughout (conditions): 10 µM unless noted

SMILES strings stand for the structures. Values joined by “and” are separate entries in the source; they are usually repeats but may differ in a detail not shown here. Equal entries are not always repeated. The panel holds about 83,000 compounds, 20% with a hit somewhere; the sample as a whole holds those more often.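 How to read the values: 0–100, growth inhibition (40 = 60% inhibited); 0, no net growth; -100 to 0, cell death (-40 = 40% of starting cells died; -100 = all dead).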 Some compounds were tested as several samples or in several runs, with calls that do not always agree. Active and inactive are the calls of the source. The calls were made as follows: active = growth percent below 10; inactive = the rest.

For the compound `OC(c1cc(-c2ccc(C(F)(F)F)cc2)nc(C(F)(F)F)c1)C1CCCCN1` (configuration not stated), the growth in the experiment on NCI-H23 lung was 23.4% (inactive) and -44.7% (active) and 62.5% (inactive); in the experiment on NCI-H226 lung it was -7.1% (active) and -6.47% (active) and 43.1% (inactive); with NCI-H322M lung, 48.2% (inactive) and 29.8% (inactive) and 70.3% (inactive); in the experiment with HOP-62 NSCLC, -69.8% (active) and -89.1% (active) and 57.1% (inactive); in the experiment on NCI-H460 lung, -77.9% (active) and -77.2% (active) and -47.9% (active); in the experiment with HOP-92 NSCLC it was -18.8% (active) and -58.7% (active) and 36.3% (inactive). Besides, the growth in the experiment on NCI-H522 lung was -67.2% (active) and -80.1% (active) and 9.35% (active); in the experiment with A549/ATCC NSCLC it was -43% (active) and -44.5% (active) and 35.6% (inactive); in the experiment with 786-0 renal, -48.8% (active) and -82.2% (active) and 27% (inactive); in the experiment with COLO 205 colon, -90.1% (active) and -85.4% (active) and -79.8% (active); in the experiment with DU-145 prostate it was -16.1% (active) and -94.1% (active) and 32.1% (inactive); with K-562 leukemia, -47.5% (active) and -65.5% (active) and -27.9% (active). The growth with MALME-3M melanoma is 22% (inactive) and -88.6% (active) and 60.1% (inactive); with MDA-MB-231 breast it was -57.8% (active) and -85.1% (active) and -19% (active); with RXF 393 renal, -94.4% (active) and -93% (active) and 39% (inactive); with SF-268 CNS it was -42.1% (active) and -39.4% (active) and 29.8% (inactive); in the experiment on SF-295 CNS, 188% (inactive); in the experiment on SF-539 CNS it was -41.7% (active) and -76.5% (active) and 40.2% (inactive). Besides, the growth with UACC-257 melanoma was -68.6% (active) and 68.3% (inactive) and -8.76% (active); in the experiment on M14 melanoma it was -77% (active) and -84.3% (active) and -76.6% (active).
Take `S=C1SCN(Cc2cccs2)CN1Cc1cccs1`: the growth is 107% (inactive) with NCI-H23 lung; 104% (inactive) with NCI-H226 lung; 99.4% (inactive) with NCI-H322M lung; 122% (inactive) in the experiment with HOP-62 NSCLC; 101% (inactive) with NCI-H460 lung; 79.9% (inactive) with HOP-92 NSCLC. The growth in the experiment on NCI-H522 lung is 46.7% (inactive); in the experiment on A549/ATCC NSCLC it was 96.8% (inactive); with 786-0 renal, 102% (inactive); in the experiment on COLO 205 colon it was 108% (inactive); with DU-145 prostate, 110% (inactive); with K-562 leukemia it was 63.6% (inactive). In addition, the growth in the experiment on MALME-3M melanoma was 107% (inactive); with MDA-MB-231 breast, 93.4% (inactive); in the experiment on RXF 393 renal it was 104% (inactive); in the experiment on SF-268 CNS it was 100% (inactive); in the experiment with SF-295 CNS it was 104% (inactive); in the experiment on SF-539 CNS it was 96.8% (inactive). Moreover, the growth is 94.5% (inactive) in the experiment on UACC-257 melanoma and 94.3% (inactive) with M14 melanoma.
For the compound `CCC(C)C(N)C(=O)NC(CC(N)=O)C(=O)NC(CC(C)C)C(=O)NC(CCCCN)C(=O)NC(C)C(=O)NC(CC(C)C)C(=O)NC(C)C(=O)NC(C)C(=O)NC(CC(C)C)C(=O)NC(C)C(=O)NC(CCCCN)C(=O)NC(CCCCN)C(=O)NC(C(=O)NC(CC(C)C)C(N)=O)C(C)CC` (configuration not stated), the growth is 82.1% (inactive) with NCI-H23 lung; 113% (inactive) in the experiment with NCI-H226 lung; 100% (inactive) in the experiment with NCI-H322M lung; 74.9% (inactive) in the experiment with HOP-62 NSCLC; 79.3% (inactive) with NCI-H460 lung; 61% (inactive) in the experiment with HOP-92 NSCLC. Further, the growth is 85.2% (inactive) in the experiment with NCI-H522 lung; 90.3% (inactive) with A549/ATCC NSCLC; 68.1% (inactive) in the experiment on 786-0 renal; 90% (inactive) in the experiment on COLO 205 colon; 57.9% (inactive) with DU-145 prostate; 82.5% (inactive) in the experiment on K-562 leukemia. The growth is 52.1% (inactive) in the experiment on MALME-3M melanoma; 62.1% (inactive) in the experiment on MDA-MB-231 breast; 39.6% (inactive) with RXF 393 renal; 66.8% (inactive) with SF-268 CNS; 106% (inactive) in the experiment with SF-295 CNS; 35.6% (inactive) with SF-539 CNS. The growth in the experiment on UACC-257 melanoma was 104% (inactive).
With `COC1CC(C)C(OC)c2cc(O)cc(c2O)NC(=O)/C(C)=C/C=C\C(C)C(OC(N)=O)/C(C)=C\C(C)C1OC` (configuration not stated), the growth is 39.4% (inactive) with NCI-H23 lung; 47.8% (inactive) in the experiment with NCI-H226 lung; 54.1% (inactive) in the experiment with NCI-H322M lung; 37.9% (inactive) in the experiment with HOP-62 NSCLC; 9.42% (active) in the experiment on NCI-H460 lung; 11.4% (inactive) in the experiment on HOP-92 NSCLC. For the same compound, the growth in the experiment on NCI-H522 lung is -67.4% (active); in the experiment with A549/ATCC NSCLC, 13.3% (inactive); in the experiment on 786-0 renal, 31.3% (inactive); in the experiment on COLO 205 colon, -0.179% (active); with DU-145 prostate, -29.7% (active); in the experiment with K-562 leukemia it was -58.6% (active). Besides, the growth was 32.1% (inactive) in the experiment with MALME-3M melanoma; 32.4% (inactive) in the experiment on MDA-MB-231 breast; -20.5% (active) in the experiment with RXF 393 renal; 63.1% (inactive) in the experiment on SF-268 CNS; -15.9% (active) with SF-295 CNS; 6.34% (active) in the experiment on SF-539 CNS. For the same compound, the growth in the experiment on UACC-257 melanoma was 14.4% (inactive).
On to `O=C(/C=C/C(Cl)(Cl)Cl)Nc1ccc(Cl)cc1`, for which the growth is 81.5% (inactive) with NCI-H23 lung; 106% (inactive) in the experiment on NCI-H226 lung; 126% (inactive) in the experiment with NCI-H322M lung; 125% (inactive) in the experiment on HOP-62 NSCLC; 115% (inactive) in the experiment with NCI-H460 lung; 82.1% (inactive) in the experiment on HOP-92 NSCLC. Moreover, the growth was -51.6% (active) in the experiment with NCI-H522 lung; 103% (inactive) in the experiment with A549/ATCC NSCLC; 109% (inactive) in the experiment with 786-0 renal; 98.6% (inactive) in the experiment with COLO 205 colon; 97.7% (inactive) in the experiment on DU-145 prostate; 65.7% (inactive) in the experiment with K-562 leukemia. Also, the growth in the experiment with MALME-3M melanoma was 121% (inactive); with MDA-MB-231 breast, 113% (inactive); in the experiment on RXF 393 renal, 87% (inactive); in the experiment with SF-268 CNS, 112% (inactive); with SF-295 CNS, 115% (inactive); in the experiment on SF-539 CNS it was 103% (inactive). In addition, the growth in the experiment on UACC-257 melanoma was 102% (inactive); with M14 melanoma it was 105% (inactive).
In the case of `C[n+]1ccccc1C[n+]1ccccc1`, the growth with NCI-H23 lung is 106% (inactive); in the experiment with NCI-H226 lung, 108% (inactive); in the experiment on NCI-H322M lung, 128% (inactive); in the experiment on HOP-62 NSCLC, 100% (inactive); in the experiment on NCI-H460 lung, 115% (inactive); in the experiment with HOP-92 NSCLC it was 101% (inactive). The growth with NCI-H522 lung is 111% (inactive); with A549/ATCC NSCLC it was 107% (inactive); with 786-0 renal, 108% (inactive); in the experiment on COLO 205 colon, 114% (inactive); in the experiment on DU-145 prostate it was 114% (inactive); in the experiment on K-562 leukemia, 87.8% (inactive). Also, the growth in the experiment on MALME-3M melanoma is 118% (inactive); in the experiment on MDA-MB-231 breast it was 122% (inactive); in the experiment on RXF 393 renal, 115% (inactive); with SF-268 CNS it was 96.8% (inactive); with SF-295 CNS, 114% (inactive); in the experiment on SF-539 CNS, 106% (inactive). Further, in the experiment with UACC-257 melanoma, the growth was 112% (inactive).
For the compound `CCCOS(=O)(=O)c1ccccc1`, the growth is 101% (inactive) with NCI-H23 lung; 103% (inactive) in the experiment with NCI-H226 lung; 102% (inactive) in the experiment with NCI-H322M lung; 84.6% (inactive) with HOP-62 NSCLC; 106% (inactive) in the experiment with NCI-H460 lung; 76.1% (inactive) in the experiment on HOP-92 NSCLC. Also, the growth was 104% (inactive) in the experiment with NCI-H522 lung; 111% (inactive) in the experiment on A549/ATCC NSCLC; 121% (inactive) in the experiment with 786-0 renal; 108% (inactive) in the experiment on COLO 205 colon; 118% (inactive) with DU-145 prostate; 128% (inactive) in the experiment on K-562 leukemia. The growth was 111% (inactive) in the experiment on MALME-3M melanoma; 107% (inactive) with MDA-MB-231 breast; 112% (inactive) in the experiment with RXF 393 renal; 106% (inactive) in the experiment on SF-268 CNS; 113% (inactive) in the experiment on SF-295 CNS; 102% (inactive) in the experiment with SF-539 CNS. In addition, the growth is 111% (inactive) in the experiment with UACC-257 melanoma and 115% (inactive) in the experiment with M14 melanoma.
For `c1ccc(-c2cc3cc4ccccc4cn3c2)cc1`, the growth was 89.3% (inactive) in the experiment on NCI-H23 lung; 73.1% (inactive) with NCI-H226 lung; 99.6% (inactive) in the experiment with NCI-H322M lung; 78.7% (inactive) in the experiment on HOP-62 NSCLC; 88.3% (inactive) in the experiment with NCI-H460 lung; 76.5% (inactive) in the experiment on HOP-92 NSCLC. Besides, the growth in the experiment on NCI-H522 lung is 79.4% (inactive); with A549/ATCC NSCLC, 89.9% (inactive); with 786-0 renal, 102% (inactive); in the experiment with COLO 205 colon it was 95.1% (inactive); in the experiment on DU-145 prostate, 101% (inactive); with K-562 leukemia, 64.3% (inactive). For the same compound, the growth was 91.3% (inactive) with MALME-3M melanoma; 81.6% (inactive) in the experiment with MDA-MB-231 breast; 104% (inactive) in the experiment on RXF 393 renal; 95.7% (inactive) with SF-268 CNS; 84.8% (inactive) with SF-295 CNS; 104% (inactive) in the experiment on SF-539 CNS. Also, the growth was 91.6% (inactive) with UACC-257 melanoma and 94.7% (inactive) with M14 melanoma.

(Values after PubChem BioAssay (NCI).)
